Screens (PubChem BioAssay)
MCF10A rereplic = DNA re-replication induction in MCF 10a cells. AID 624296. Potency, µM (series often up to 46.1 µM), most hits filed as activators. MCF 10A DNA re-replication, Hoechst nuclear intensity, 48 h. 350,000 tested, 2.9% active; further: nearly all actives have a fitted effect of over 50% in size
SW480 rereplic = induces DNA re-replication in SW480 colon adenocarcinoma cells; Potency, µM (titrated, usually from 46.1 µM), actives largely listed as activators; 340,000 tested, 1.8% active; AID 624297; SW480 DNA re-replication, Hoechst DNA content imaging, 48 h; further: nearly all actives have a fitted effect of over 55% in size
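Compounds, transferred as 23 nL by pin tool, were incubated with cells for 48 hr; DNA content per nucleus was then quantified by Hoechst staining and fluorescence plate imaging.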
VP16 counter = inhibits Gal4-VP16 luciferase reporter, ROR gamma counter-screen; Drosophila S2 Gal4-VP16 UAS-luciferase, luminescence, 20 h; Potency, µM (highest dose often 53.6 µM), usual class: inhibitors; 310,000 tested, 3.5% active;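 further: Gal4-VP16 expression switched on by copper sulfate through the metallothionein promoter; nearly all actives have a fitted effect of over 50% in size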
ELG1 DNA repair = inhibitors of ELG1-dependent DNA repair in HEK293T cells. HEK293T ELG1-luciferase reporter, luminescence, 16 h; DNA damage induced by 5-fluorouridine. Potency, µM (series often up to 46.1 µM), usual class: inhibitors. 330,000 tested, 2.3% active; further: nearly all actives have a fitted effect of over 55% in size
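DMSO vehicle served as the neutral condition. Each well held 2,000 cells given 5-fluorouridine plus compound; after 16 hr at 37 °C/5% CO2, ONE-Glo was added and luciferase measured 30 min later.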
RORg inh = ROR gamma (mouse) transcription inhibition. 310,000 tested, 5.4% active. P51450. Drosophila S2 Gal4-RORgamma UAS-luciferase reporter, 20 h. Potency, µM (doses to about 53.6 µM), actives largely listed as inhibitors; further: nearly all actives have a fitted effect of over 60% in size
Target sequence (P51450 whole entry, looked up, the tested form may be a part): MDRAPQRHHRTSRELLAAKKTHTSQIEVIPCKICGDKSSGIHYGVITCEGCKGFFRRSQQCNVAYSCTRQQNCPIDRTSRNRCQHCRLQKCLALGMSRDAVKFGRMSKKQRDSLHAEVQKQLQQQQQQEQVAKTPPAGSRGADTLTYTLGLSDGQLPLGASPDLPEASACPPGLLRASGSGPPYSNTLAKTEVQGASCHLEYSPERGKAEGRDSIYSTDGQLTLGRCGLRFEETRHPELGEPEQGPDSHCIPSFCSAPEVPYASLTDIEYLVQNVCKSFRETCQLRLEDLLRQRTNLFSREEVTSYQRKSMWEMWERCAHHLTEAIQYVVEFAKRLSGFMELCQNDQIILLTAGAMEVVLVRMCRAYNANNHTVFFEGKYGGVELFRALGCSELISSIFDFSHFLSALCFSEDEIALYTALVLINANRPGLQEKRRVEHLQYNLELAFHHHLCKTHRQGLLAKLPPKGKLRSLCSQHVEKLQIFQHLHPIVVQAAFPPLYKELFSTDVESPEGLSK
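Luminescence from a UAS-regulated Photinus luciferase reporter in stably transfected Drosophila Schneider cells is measured; decreased signal marks ROR gamma inhibition. Fusion expression is induced by 700 uM copper sulfate for 20 hr.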
Numbers stand for hits; n = inactive; u = inconclusive; x = not tested or not shown; [ ] = dose if it differs, or a comment. Compounds with a hit are over-represented: about 10% of the library has one in this group of screens. The call rests on the fitted dose curve; in most records, active means well fitted curve in the direction sought with a large enough effect; inconclusive means small, poorly fitted or top-dose-only effect, or another doubt; inactive means no such curve, though single readings can be large; an effect the other way counts as inactive or inconclusive.

SMILES	MCF10A rereplic	SW480 rereplic	VP16 counter	ELG1 DNA repair	RORg inh
O=C1OCC(CO)(CO)N=C1NNc1ccccc1[N+](=O)[O-]	n	n	n	7.3µM	n
O=C(N/N=C/c1cccnc1)c1ccc2c(c1)OCCO2	n	n	14µM	u	u
CO[C@H]1C[C@@H]2CC[C@@H](C)[C@@](O)(O2)C(=O)C(=O)N2CCCC[C@H]2C(=O)OC([C@H](C)C[C@@H]2CC[C@@H](O)[C@H](OC)C2)CC(=O)[C@H](C)/C=C(\C)[C@@H](O)[C@@H](OC)C(=O)[C@H](C)C[C@H](C)/C=C/C=C/C=C/1C (stereo partly specified)	x	x	n	x	n
CCOC(=O)c1ccc(N(C(=O)c2ccco2)C(C(=O)NC2CCCCC2)c2ccncc2)cc1 (stereo unspecified)	n	n	n	n	n
CC(C)(O)C#Cc1ccc(CN2CCCC(CO)(Cc3cccc(Cl)c3)C2)cc1 (stereo unspecified)	n	n	n	n	n
COc1cc(C#Cc2c(-c3cncn3C)n(C)c3ccc(-c4ccc(OC)nc4)cc23)cc(OC)c1	u	n	x	7.3µM	x
Cc1ccc(S(=O)(=O)N2CCOCC2)cc1NC(=O)COc1ccccc1Cc1ccccc1	u	n	x	8.2µM	x
Cc1ccc(NC(=S)/N=C(\N)Nc2nc(C)c3cc(C)c(C)cc3n2)cc1C	n	u	5.01µM	u	2.24µM
CCCCn1c(-c2ccc(OC(F)F)cc2)nc2c1c(=O)[nH]c(=O)n2CC(C)C	n	n	n	u	n
CC(=O)COc1ccc2c(c1C)O/C(=C\c1ccco1)C2=O	n	n	n	u	10µM
CCCn1cc(C(=O)N(C)C2CCCN(Cc3ccccc3F)C2)c(C)n1 (stereo unspecified)	n	n	n	n	n
COc1ccccc1NC(=O)CN(c1ccccc1)S(=O)(=O)c1ccccc1	n	n	n	n	n
COc1cc(-c2nnc(SCC(=O)N3CCCC3)o2)cc(OC)c1OC	n	n	n	u	n
CCCCC1=CC2=C(OC(C)=O)C(=O)C(C)(OC(=O)c3ccc(Cl)nc3)C(=O)C2=CO1 (stereo unspecified)	x	x	n	x	n
COc1cc(/C=C(/C(=O)c2cccs2)c2nc3ccccc3[nH]2)cc(OC)c1O	16µM	23µM	u	u	u
O=C(c1cc(Cl)nc2ccccc12)N1CCN(S(=O)(=O)c2ccccc2[N+](=O)[O-])CC1	n	n	u	u	n
O=C(CSc1nnc(-c2ccc(Cl)s2)o1)N1CCOCC1	x	x	n	u	n
O=C(C1=C(Nc2ccccc2)c2ccccc2S(=O)(=O)N1)c1ccccc1	u	n	n	16µM	n
O=C(Nc1ccc(-c2cn3ccsc3n2)cc1)c1ccc(F)c(S(=O)(=O)N2CCOCC2)c1	n	n	n	16.4µM	u
c1ccc(CCNc2ncnc3sccc23)nc1	n	n	15.8µM	n	u
CC(C)NC(=S)N/N=C/c1c[nH]c2ccccc12	n	n	1.4µM	u	3.5µM
O=C(Nc1nnc(-c2ccc(Cl)cc2)o1)c1cccc(N2C(=O)CCC2=O)c1	n	n	2.24µM	n	3.16µM
C/C(CC(=O)Nc1cccc(Br)c1)=N\NC(=O)c1ccc(O)cc1O	n	n	u	n	0.89µM
O=C(Nc1ccc(Nc2ccccc2)cc1)c1c(Cl)cccc1Cl	23µM	n	x	x	x
O=C(CC1OC(=O)c2ccccc21)Nc1cc(S(=O)(=O)N2CCOCC2)ccc1OCC(F)(F)F (stereo unspecified)	n	n	x	n	x
SMILES	MCF10A rereplic	SW480 rereplic	VP16 counter	ELG1 DNA repair	RORg inh
COc1ccc(C(CNc2ncnc3sccc23)N(C)C)cc1OC (stereo unspecified)	n	n	n	n	n
CCOC(=O)c1sc(=S)n(C)c1C	n	n	n	n	n
COc1ccccc1/C=C/C(=O)Nc1ccc2c(c1)OCCO2	13µM	16µM	n	u	1.6µM
COc1ccc(NS(=O)(=O)c2cc(NC(=O)C3=NN(c4ccccc4)C(=O)CC3)ccc2C)cc1	n	n	x	x	x
CNC1CCc2cc(OC)c(OC)c(OC)c2-c2ccc(OC)c(=O)cc21 (stereo unspecified)	0.075µM	0.119µM	n	x	n
CN(Cc1ccccc1)Cc1nc2c(c(=O)n(C)c(=O)n2C)n1Cc1ccc(F)cc1	n	n	n	18.4µM	u
CN(C)c1ccc(/C=N/N=C2/NC(=O)/C(=C/c3ccc([N+](=O)[O-])cc3)S2)cc1	u	n	u	u	2.8µM
CCOC(=O)CNC(=O)N1CCc2ccc(NC(=O)c3ccccc3Cl)cc2C1	7.3µM	n	n	n	n
CCOc1ccc(CSCCNC(=S)Nc2ccccc2)cc1	n	n	4.5µM	u	6.3µM
Cc1cccnc1NC(=O)Nc1cccc(Cl)c1	n	u	n	u	n
O=C(Nc1ccc2c(c1)OCCO2)C1CC(c2ccccc2Cl)=NO1 (stereo unspecified)	n	n	n	u	n
CCCCN(C(=O)C1CC(=O)N(CCc2ccc(OC)c(OC)c2)C1)c1c(N)n(CC(C)C)c(=O)[nH]c1=O (stereo unspecified)	n	n	x	x	x
Cc1ccc(NC(=O)COC(=O)Cn2cnc3c2c(=O)n(C)c(=O)n3C)c(Cl)c1	n[9.22 µM]	u	n	u	n
COc1ccc(N2CCN(Cc3nc(N)nc(Nc4ccc(C)c(Cl)c4)n3)CC2)cc1	u	u	u	13µM	u
COc1ccc(CCN(C)C2CCCN(C(=O)c3ccnn3C)C2)cc1OC (stereo unspecified)	n	n	n	n	n
O=C(COc1ccccc1Br)NC(=O)NC1CCCC1	n	15µM	x	u	x
Cc1cccc(-n2c(-c3ccccc3)c[nH]c2=S)c1C	n	n	7.08µM	n	2.24µM
O=C(CCCN=C1NS(=O)(=O)c2ccccc21)OCc1ccccc1	n	n	x	n	x
O=C(Nc1ccccc1)c1ccc(NCC2CCCO2)c(S(=O)(=O)N2CCOCC2)c1 (stereo unspecified)	n	n	u	23.1µM	n
C=CCNC(=S)Nc1cc(Cl)ccc1OC	n	n	u	n	13µM
c1ccc(-c2c[nH]c3[n+]2CCCCC3)cc1	n	n	u	n	22µM
Clc1nc(Cl)nc(-c2cn(-c3ccccc3)c3ccccc23)n1	n	n	n	n	n
COC(=O)Nc1ccc(S(=O)(=O)NNC(=O)c2c(O)c3ccccc3[nH]c2=O)cc1	20.6µM	u	n	n	n
O=C(CN1CCN(c2nc(-c3ccccc3)cs2)CC1)NNC(=O)c1ccc(Br)cc1	n	n	n	u	n
CC(=O)Nc1cccc(Oc2ccc3c(c2)C(=O)NC3=O)c1	n	n	n	u	n
Cc1ccc(C(=O)N/N=C\C=C\c2ccc(Br)cc2)cn1	n	u	2.24µM	n	0.562µM
CC(C)(C)N(Cc1ccccc1)C(=O)COC(=O)Cn1cnc2ccccc2c1=O	n	n	n	n	n
O=C(CCC(=O)N1CCOc2ccccc21)Nc1ccc(F)cc1F	n	n	n	n	n
COc1ccc(/C=N\NC(=O)c2ccc(F)cc2)cc1COc1ccccc1C(N)=O	u	n	n	n	n
O=c1nc(NCc2ccco2)sc2ncccc12	n	n	n	n	n
